In PubChem BioAssay:
Calls of active or inactive are those of the source.

Columns and labels:
[1] = tested on: Human papillomavirus type 1a protein E7 (residues 44-93); test: HPV1a E7 fragment binders on microarrays, primary screen, biochemical, small-molecule microarray, residues 44-93, 635 nm fluorescence (AID 1108); conditions: small-molecule microarray binding, fluorescence 635 nm; higher = more signal;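 also: E7 fragment applied at 1 µg/mL in TBST for 1 h at 4 C; score combines spot fluorescence with its signal to noise ratio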
[2] = modulators of HCV replicon luciferase signal, primary screen, HCV replication inhibitor project, Huh7 cells, luciferase reporter (AID 1109); conditions: 48 h, higher = more signal;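 also: huh7 hepatoma cells harbouring a luciferase neomycin HCV replicon reporter; luciferase luminescence as measure of HCV replicon replication; test concentration not given here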
[3] = biological target: Left-right determination factor 2 (Homo sapiens) (UniProt O00292); test: LEFTY2 binders on small-molecule microarrays, primary screen, biochemical, small-molecule microarray, 635 nm fluorescence scan (AID 1110); conditions: LEFTY2 binding, higher = more signal
[4] = biological target: Calmodulin-1 (Homo sapiens) (UniProt P0DP23); test: CALM1 binders on microarrays, EGTA buffer, profiling panel, biochemical, small-molecule microarray, Cy5-labelled CALM1 (AID 1111); conditions: Cy5-CALM1 binding fluorescence, higher = more signal;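 also: labelled calmodulin applied in Tris saline Tween buffer holding calcium plus EGTA and DTT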
[5] = biological target: Calmodulin-1 (Homo sapiens) (UniProt P0DP23); test: calcium-bound CALM1 binders on microarrays, profiling panel, artefact control for SMM control-protein annotation, biochemical, small-molecule microarray, Cy5-labelled CALM1, plus calcium (AID 1112); conditions: Cy5-CALM1 binding fluorescence, higher = more signal;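 also: score merges spot fluorescence with signal to noise from triplicate slides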
[6] = small-molecule microarray binders of probe aWnt5a, primary screen, biochemical, biotinylated probe, 635/667 nm fluorescence (AID 1113); conditions: higher = more signal;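 also: score merges 667 nm fluorescence intensity with signal-to-noise per printed feature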
[7] = small-molecule microarray binders of probe aShh, primary screen, biochemical, biotinylated probe, 635/667 nm fluorescence (AID 1114); conditions: higher = more signal;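 also: probe is biotin-labelled aShh protein from a stem cell growth factor screen; measures binding of labelled protein to compounds printed on the slide; score merges feature fluorescence at 667 nm with signal-to-noise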
[8] = small-molecule microarray binders of probe aNog, primary screen, biochemical, biotinylated probe, 635/667 nm fluorescence (AID 1115); conditions: higher = more signal;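 also: probe is biotinylated aNog protein used at 0.15 µg/mL for 1 h at 4 C; z-score combines 667 nm fluorescence of each spot with its signal to noise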
[9] = biological target: Torsin-1A-interacting protein 1 (Homo sapiens) (UniProt Q5JTV8); test: LAP1 binders from COS7 cell lysate, primary screen, small-molecule microarray, 635/667 nm fluorescence (AID 1116); conditions: COS7-hLAP1 lysate binding, 635 nm fluorescence, higher = more signal
[10] = biological target: Alpha-bungarotoxin (Bungarus multicinctus) (UniProt P60615); test: alpha-bungarotoxin binders on microarray, profiling panel, artefact control for SMM control protein annotation, biochemical, small-molecule microarray, Alexa647 label, 635/667 nm fluorescence (AID 1117); conditions: alpha-BTX-A647 binding fluorescence, higher = more signal
[11] = biological target: Albumin (Bos taurus) (UniProt P02769); test: bovine serum albumin binders on microarray, profiling panel, artefact control for SMM control protein annotation, biochemical, small-molecule microarray, Alexa647 label, 635/667 nm fluorescence (AID 1118); conditions: BSA-A647 binding, fluorescence 635 nm, higher = more signal;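 also: score merges 667 nm emission intensity and signal-to-noise per printed compound spot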
[12] = small-molecule microarray binders of probe aXIP, primary screen, biochemical, NeuroSMM set, 635/667 nm fluorescence (AID 1119); conditions: higher = more signal, called active from +8 up or from −8 down;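 also: probe is the protein aXip251-270 applied at 1 µg/mL to compound-printed slides; binding of probe to printed compounds measured as 667 nm fluorescence plus signal to noise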
[13] = small-molecule binders of probe aNOTCH3, primary screen, biochemical, small-molecule microarray, 635/667 nm fluorescence (AID 1120); conditions: higher = more signal;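 also: probe is a biotin-tagged antibody raised against NOTCH3 rather than NOTCH3 protein; score merges spot fluorescence near 667 nm with spot signal to noise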
[14] = small-molecule binders of probe aNOTCH2, primary screen, biochemical, small-molecule microarray, 635/667 nm fluorescence (AID 1121); conditions: higher = more signal;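 also: score merges feature fluorescence read at 667 nm with its signal to noise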
[15] = biological target: Carbonic anhydrase 2 (Homo sapiens) (UniProt P00918); test: CAII small-molecule binders, profiling panel, biochemical, small-molecule microarray, Alexa647-labelled CAII (AID 1122); conditions: CAII-A647 binding fluorescence, higher = more signal
[16] = COS7 lysate on small-molecule microarray, probe aHis, 635 nm (AID 1123); conditions: COS7 cell lysate, fluorescence, higher = more signal;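 also: z-score combines 667nm fluorescence intensity with signal-to-noise per printed compound spot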
[17] = compound binding in COS7 lysate, probe aLAP1, primary screen, cell lysate, small-molecule microarray (AID 1124); conditions: probe aLAP1, fluorescence, higher = more signal;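 also: lysate comes from COS7 cells expressing LAP1 and is applied at 0.3 µg/mL; score merges spot fluorescence near 667 nm with signal-to-noise over triplicate slides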
[18] = tested on: Sam68 (KHDRBS1); test: Sam68 small-molecule binders, primary screen, biochemical, small-molecule microarray, 635 nm fluorescence (AID 1125); conditions: small-molecule microarray binding, higher = more signal;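 also: score merges 667 nm channel intensity with signal to noise over triplicate slides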
[19] = tested on: Chordin-like protein 2 (CHRDL2); test: CHRDL2 small-molecule binders, primary screen, biochemical, small-molecule microarray, 635 nm fluorescence (AID 1126); conditions: small-molecule microarray binding, fluorescence 635 nm; higher = more signal;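 also: printed compound slides probed with Chrdl2 protein at 4 µg/mL for 1 h at 4 C; score merges 667 nm emission intensity with signal to noise over three replicate slides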
[20] = biological target: Concanavalin-A (Canavalia ensiformis) (UniProt P02866); test: ConA small-molecule binders, primary screen, artefact control for SMM control protein annotation, biochemical, small-molecule microarray, Alexa647 label, 635 nm (AID 1127); conditions: ConA-A647 binding fluorescence, higher = more signal;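 also: z combines 667 nm emission intensity with signal-to-noise across three replicate slides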
Chain of Concanavalin-A (Canavalia ensiformis) (P02866 whole entry, looked up): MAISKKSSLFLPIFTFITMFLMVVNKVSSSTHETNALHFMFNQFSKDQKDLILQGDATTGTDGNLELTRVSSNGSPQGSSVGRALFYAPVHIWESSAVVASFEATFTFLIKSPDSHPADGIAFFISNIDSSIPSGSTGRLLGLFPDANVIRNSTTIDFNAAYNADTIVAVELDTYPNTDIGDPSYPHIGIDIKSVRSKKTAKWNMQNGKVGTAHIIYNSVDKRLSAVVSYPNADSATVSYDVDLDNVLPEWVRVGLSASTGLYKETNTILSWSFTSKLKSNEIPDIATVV

Chain of Torsin-1A-interacting protein 1 (Homo sapiens) (Q5JTV8 whole entry, looked up): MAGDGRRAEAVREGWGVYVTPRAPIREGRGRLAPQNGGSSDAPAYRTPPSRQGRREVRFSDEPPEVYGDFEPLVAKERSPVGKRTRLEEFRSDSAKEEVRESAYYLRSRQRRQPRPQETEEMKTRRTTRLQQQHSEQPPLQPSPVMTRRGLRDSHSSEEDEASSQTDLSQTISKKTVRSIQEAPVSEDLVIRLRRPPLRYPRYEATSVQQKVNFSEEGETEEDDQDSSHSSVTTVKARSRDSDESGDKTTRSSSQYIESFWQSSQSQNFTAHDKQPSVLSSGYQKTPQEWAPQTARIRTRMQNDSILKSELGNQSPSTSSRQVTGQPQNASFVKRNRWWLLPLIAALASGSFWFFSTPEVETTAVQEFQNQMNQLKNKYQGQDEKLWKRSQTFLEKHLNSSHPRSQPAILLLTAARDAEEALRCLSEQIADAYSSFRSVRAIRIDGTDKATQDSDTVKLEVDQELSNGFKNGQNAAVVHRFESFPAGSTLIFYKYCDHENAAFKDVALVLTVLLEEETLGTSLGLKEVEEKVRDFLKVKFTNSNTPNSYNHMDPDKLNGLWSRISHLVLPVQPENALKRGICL
Chain of Left-right determination factor 2 (Homo sapiens) (O00292 whole entry, looked up): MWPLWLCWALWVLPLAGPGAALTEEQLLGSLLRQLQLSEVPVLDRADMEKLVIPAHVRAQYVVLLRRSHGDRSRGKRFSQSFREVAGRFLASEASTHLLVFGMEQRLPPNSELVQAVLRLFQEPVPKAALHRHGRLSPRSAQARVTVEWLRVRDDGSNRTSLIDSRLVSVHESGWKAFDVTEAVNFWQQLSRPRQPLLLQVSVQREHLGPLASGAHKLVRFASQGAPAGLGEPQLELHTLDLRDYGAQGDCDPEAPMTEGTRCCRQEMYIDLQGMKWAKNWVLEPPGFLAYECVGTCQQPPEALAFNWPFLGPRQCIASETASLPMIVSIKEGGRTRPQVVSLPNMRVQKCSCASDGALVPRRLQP
Chain of Albumin (Bos taurus) (P02769 whole entry, looked up): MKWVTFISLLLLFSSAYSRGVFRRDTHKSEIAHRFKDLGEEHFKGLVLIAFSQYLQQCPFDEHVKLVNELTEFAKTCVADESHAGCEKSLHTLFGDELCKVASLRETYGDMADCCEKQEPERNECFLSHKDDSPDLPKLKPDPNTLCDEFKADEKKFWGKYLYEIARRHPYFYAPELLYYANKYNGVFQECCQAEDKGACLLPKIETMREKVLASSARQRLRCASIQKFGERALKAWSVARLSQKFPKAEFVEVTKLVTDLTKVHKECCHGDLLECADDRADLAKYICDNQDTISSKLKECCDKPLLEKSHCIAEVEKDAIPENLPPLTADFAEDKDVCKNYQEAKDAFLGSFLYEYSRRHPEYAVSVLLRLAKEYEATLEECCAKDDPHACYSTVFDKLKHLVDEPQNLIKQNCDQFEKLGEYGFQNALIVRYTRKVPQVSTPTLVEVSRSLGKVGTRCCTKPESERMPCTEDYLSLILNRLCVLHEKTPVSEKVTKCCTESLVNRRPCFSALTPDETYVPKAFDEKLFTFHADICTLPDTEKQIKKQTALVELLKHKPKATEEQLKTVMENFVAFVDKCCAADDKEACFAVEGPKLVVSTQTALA
Chain of Alpha-bungarotoxin (Bungarus multicinctus) (P60615 whole entry, looked up): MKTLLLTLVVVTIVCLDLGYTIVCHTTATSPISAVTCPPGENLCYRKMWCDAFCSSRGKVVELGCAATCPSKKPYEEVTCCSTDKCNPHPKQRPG

Row | SMILES | composite z-score [1] | z-score [2] | composite z-score [3] | composite z-score [4] | composite z-score [5] | composite z-score [6] | composite z-score [7] | composite z-score [8] | composite z-score [9] | composite z-score [10] | composite z-score [11] | composite Z-score [12] | composite z-score [13] | composite z-score [14] | composite z-score [15] | composite z-score [16] | composite z-score [17] | composite z-score [18] | composite z-score [19] | composite z-score [20]
1 | COCCOC(=O)N1C(=O)[C@@]2(c3cc(C#CC4(O)CCCCCC4)ccc31)[C@H](c1ccc(OCCO)cc1)N1[C@H](c3ccccc3)[C@H](c3ccccc3)OC(=O)[C@H]1[C@@H]2C(=O)Nc1nc2ccccc2s1 | 1.22 | -2.43 | 0.985 | 1.35 | 0.249 | -0.006 | 0.214 | 0.721 | 1 | 0.968 | 0.729 | 0.526 (inactive) | 0.5 | -0.0009 | 0.161 | 0.804 | 0.388 | 1.3 | 0.58 | 1.11
2 | Cc1nc2cc(Br)ccc2c(=O)n1Cc1cccc(O)c1 | 0.804 | 0.201 | 0.874 | 0.523 | 0.302 | -0.0263 | -0.0946 | 0.761 | 1.21 | -0.0871 | 0.417 | 0.0614 (inactive) | -0.119 | -0.12 | 0.218 | 1.28 | 1.09 | 0.968 | 1.04 | 0.799
3 | COc1ccc([Si](C)(C)[C@@H]2[C@@H](CC(=O)N3Cc4ccccc4C[C@H]3CO)O[C@]3(C(=O)N(c4ccccc4)c4ccccc43)[C@H]2C)cc1 | 1.38 | -4.41 | 0.671 | 1.75 | 1.36 | 0.418 | 0.293 | 1.14 | 0.553 | 1.26 | -0.104 | 8.06 (active) | 0.146 | 0.0018 | 0.429 | 1.21 | 0.339 | 1.3 | 0.943 | 0.869
4 | CC(C)C[C@@H]1NC(=O)[C@@]23C(=O)N[C@@H](Cc4ccccc4)C2[C@H](C)[C@@]2(C)O[C@H]2C3/C=C/C/C=C\CNC(=O)[C@@H](C)NC1=O (stereo not given in full) | -0.702 | 0.0935 | 0.58 | -0.463 | -1.19 | -0.228 | 0.0899 | -0.636 | -0.212 | -0.116 | 0.663 | -0.106 (inactive) | -0.251 | -0.196 | 0.449 | -0.128 | -0.217 | -0.604 | 0.643 | 0.075
5 | COC(=O)C1N=C(c2ccc(OCCCO)cc2)N(c2ccccc2)O1 (stereo not given) | 0.154 | -2.69 | 0.681 | 0.933 | 0.576 | -0.196 | -0.0681 | 0.438 | 0.924 | 2.07 | 0.878 | 0.608 (inactive) | 0.187 | -0.0073 | 0.403 | 1.1 | 0.382 | 1.14 | 0.236 | 1.11
6 | C=CCNC(=O)[C@@H]1[C@H]2C(=O)O[C@H](c3ccccc3)[C@H](c3ccccc3)N2[C@H](c2ccc(OCCO)cc2)[C@@]12C(=O)N(C(=O)OCCOC)c1ccc(C#CCCO)cc12 | 1.33 | -0.459 | 0.909 | 0.88 | -0.381 | 0.0229 | -0.0769 | -0.519 | 0.262 | 1.35 | 0.474 | 0.365 (inactive) | 0.0422 | -0.0677 | 0.576 | 1.23 | 0.659 | 1.27 | 0.528 | 1.11
7 | C=CCC(OC(C)=O)[C@@H]1[C@@H](N(Cc2ccc(-c3cccc(C(F)(F)F)c3)o2)C(=O)c2cccc3ccccc23)c2cc(OCCCO)ccc2N1C(=O)Cc1ccc(OC)cc1 (stereo not given in full) | 0.328 | -0.72 | -0.391 | -0.534 | -0.738 | -0.208 | 0.167 | -0.083 | 0.0368 | -0.0191 | 0.311 | -0.0798 (inactive) | -0.027 | -0.151 | 0.149 | 0.428 | 0.0827 | -0.323 | 0.0616 | -0.422
8 | [N-]=[N+]=Nc1ccccc1[C@@H]1OC(c2ccc(OCCCO)cc2)=N[C@]1(Cc1ccccc1)C(=O)NCc1ccccc1 | 0.656 | -2.53 | -0.0068 | 2.46 | 1.33 | 0.166 | 0.628 | 1.95 | 2.27 | 2.92 | 0.955 | -0.128 (inactive) | 0.367 | 0.156 | 0.379 | 2.74 | 1.13 | 1.3 | -0.553 | 1.18
9 | CCCC=C(CCC)[C@@H](NS(=O)(=O)c1cccc2cccnc12)c1ccc(-c2ccccc2)cc1 | 1.39 | -0.0261 | 0.601 | 1.62 | 0.841 | 0.183 | 0.432 | -0.779 | 0.765 | 1.08 | 0.723 | 0.339 (inactive) | 0.438 | -0.0581 | 0.666 | 2.88 | 0.0607 | 1.31 | -0.677 | 1.14
10 | C=CCC(OC(C)=O)[C@@H]1[C@@H](N(Cc2cc3ccccc3o2)C(=O)c2ccc(-c3ccccc3)cc2)c2cc(OCCCO)ccc2N1C(=O)Cc1ccc(OC)cc1 (stereo not given in full) | -0.401 | -1.46 | 0.0189 | -0.184 | 0.464 | -0.0758 | -0.335 | -0.216 | -0.195 | -0.17 | 0.0787 | 0.443 (inactive) | -0.0189 | -0.14 | -0.284 | 0.401 | -0.237 | 0.0416 | 0.186 | 0.444
11 | CN1C(=O)C2C(C1=O)C1C=C(CCCO)C2C(c2cccs2)N1Cc1cc2c(cc1Br)OCO2 (stereo not given) | 1.44 | -1.22 | 0.772 | 1.89 | 0.658 | 0.184 | 0.131 | -0.373 | 2.29 | 1.7 | 1.01 | 1.13 (inactive) | 0.323 | -0.144 | 0.805 | 2.24 | 1.09 | 1.3 | 0.171 | 1.18
12 | CCCNC(=O)[C@@]1(Sc2ccc(C)cc2)CC(=O)N(C(C)C)[C@@H]1c1ccc(CO)cc1I | -0.593 | -2.03 | -1.7 | 1.31 | 0.944 | -0.178 | -0.0553 | 0.909 | 0.669 | -0.432 | -0.249 | 0.292 (inactive) | -0.219 | -0.163 | 0.771 | 1.22 | 0.846 | 0.58 | -2.46 | -0.818
13 | COCCOC(=O)N1C(=O)[C@@]2(c3cc(C#CCC(C(=O)OC)C(=O)OC)ccc31)[C@H](c1ccc(OCCO)cc1)N1[C@H](c3ccccc3)[C@H](c3ccccc3)OC(=O)[C@H]1[C@@H]2C(=O)Nc1nc2ccccc2s1 | 1.16 | -2.06 | 0.423 | 1.05 | -0.0309 | -0.0202 | -0.0793 | -0.114 | 0.743 | 1.06 | -0.86 | 0.575 (inactive) | -0.0077 | 0.15 | 0.405 | 0.221 | -0.157 | 1.31 | 0.219 | 1.11
